Inconclusive results are not listed. A call without a number means that no potency is given here. Calls of active or inactive are those of the source. Calls follow the shape of the dose curve; as a rule, active = well fitted cell-killing curve with a large enough effect; inconclusive = small, poorly fitted or top-dose-only effect; inactive = flat fitted curve, though single readings scatter.
Potency is read from the fitted curve at half-maximal effect.

This test is described as follows: Cell Viability - LYMP2-011 (AID 969). Also: nearly all actives have a fitted effect of over 60% in size. The following applies: LYMP2-011 lymphoblastoid cells viability; series mostly up to 92.2 µM. From the text:
NIH Chemical Genomics Center [NCGC]
NIH Molecular Libraries Screening Centers Network [MLSCN]
National Institutes of Environmental Health Sciences [NIEHS]
National Toxicology Program [NTP]
We have developed a 1536-well cell-based assay for quantitative high throughput screening (qHTS) against a number of cell lines to determine in vitro cytotoxicity of small molecules. This particular assay uses a human lymphoblastoid cell line (LYMP2-011) purchased from Coriell Institute for Medical Research.
NCGC Assay Protocol Summary:
The CellTiter-Glo luminescent cell viability assay (Promega) is a homogeneous method to measure the number of viable cells in culture. The end point readout of this assay is based on quantitation of intracellular ATP, an indicator of metabolic activity, using the luciferase reaction. Luciferase catalyzes the oxidation of beetle Luciferin to oxyluciferin and light in the presence of ATP. The luminescent signal is proportional to amount of ATP present.
Using the CellTiter-Glo luminescent cell viability assay, the amount of cellular ATP was measured in the lymphoblastoid cell line with complete culture medium following compound treatment for 24 hours. The assay was performed in opaque white Kalypsys 1536-well plates. In the screen, tetraoctylammonium bromide was used as positive control. Library compounds were measured for their ability to cause acute toxicity in the cell line, as reflected by a decrease in intracellular ATP levels, in a concentration-dependent manner. […] AC50 values were determined from concentration-response data modeled with the standard Hill equation.
qHTS protocol for CellTiter Glo lymphoblastoid cellular assay
[Step] [Parameter] [Value] [Description]
1. Reagent; 5 uL; 2500 lymphoblastoid cells/well
2. Time; 5 hr; 37 C incubation
4. Controls; 23 nL; Tetraoctylammonium bromide 6.4pM to 92 uM
5. Time; 24 hr; 37 C incubation
6. Reagent; 5 uL; CellTiter Glo reagent
7. Time; 30 min; Room Temperature
8. Detection; Luminescence; Viewlux plate reader
Keywords: cell viability, cytotoxicity, lymphoblastoid cell line, luminescence, NTPHTS, NTPHTS_NCGC, NIEHS, DSSTox, MLSMR, MLSCN, NIH Roadmap, qHTS, NCGC
As for `NC(=NCCCCCCN=C(N)/N=C(\N)Nc1ccc(Cl)cc1)/N=C(\N)Nc1ccc(Cl)cc1`, the Potency is 39.8 µM (active).

Turning to `CN(C)/N=N/c1nc[nH]c1C(N)=O`, the Potency result was “inactive”.

Regarding `COc1cccc2c1C(=O)c1c(O)c3c(c(O)c1C2=O)C[C@@](O)(C(=O)CO)C[C@@H]3O[C@H]1C[C@H](N)[C@H](O)[C@H](C)O1`, the Potency was 0.251 µM (active).

In the case of `C[C@]12CC[C@@H]3c4ccc(O)cc4CC[C@H]3[C@@H]1CC[C@@H]2O`, the Potency result is “inactive”.

In the case of `CC(C)(C)CC(C)(C)c1ccc(OCCOCC[N+](C)(C)Cc2ccccc2)cc1`, the Potency is 31.6 µM (active).

Take `O=c1ccc2ccccc2o1`: the Potency result was “inactive”.

`Oc1ccc(O)cc1`: the Potency is 39.8 µM (active).

For `CCCCCCc1ccc(O)cc1O`, the Potency entry is “inactive”.

Turning to `O=C(O)CCCCC(=O)O`, the Potency entry was “inactive”.

For `COC1=CC(=O)C[C@@H](C)[C@]12Oc1c(Cl)c(OC)cc(OC)c1C2=O`, the Potency result is “inactive”.

Regarding `CC(=O)O[C@]1(C(C)=O)CC[C@H]2[C@@H]3C[C@H](C)C4=CC(=O)CC[C@]4(C)[C@H]3CC[C@@]21C`, the Potency is 39.8 µM (active).

As for `C=C(CC)C(=O)c1ccc(OCC(=O)O)c(Cl)c1Cl`, the Potency was 50.1 µM (active).

As to `O=C1OC(c2ccc(O)cc2)(c2ccc(O)cc2)c2ccccc21`, the Potency entry was “inactive”.

In the case of `CC/C(=C(/CC)c1ccc(O)cc1)c1ccc(O)cc1`, the Potency result is “inactive”.

With `CC(=O)Oc1ccc(C(c2ccc(OC(C)=O)cc2)c2ccccn2)cc1`, the Potency entry is “inactive”.

With `C=CCc1ccc(O)c(OC)c1`, the Potency result is “inactive”.

`CC(O)C(=O)O` (stereo not drawn): the Potency entry is “inactive”.

Take `Nc1ccc(C(=O)O)cc1`: the Potency entry is “inactive”.

These data come from PubChem BioAssay (NCATS).
